Measured values published in PubChem BioAssay (NCI).
Compounds without any hit were thinned out: in the full panel of roughly 83,000, 20% have a hit.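 Cells were grown in 96-well plates and exposed to the test compound at a single concentration for 48 hours; results are reported as percent growth, with values below 10 considered active.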 Unmarked numbers belong to inactive results. Active and inactive are the calls of the source.

Experiments:
Experiment in all cases: NCI-60 one-dose screen, 48 h (100 = growth as untreated, 0 = no growth, -100 = all killed)
Details in all cases: 10 µM unless noted
[1] = tested on: HCT-15 colon
[2] = tested on: HT29 colon
[3] = tested on: SNB-75 CNS
[4] = tested on: SNB-19 CNS
[5] = tested on: U251 CNS
[6] = tested on: PC-3 prostate
[7] = tested on: SK-MEL-5 melanoma
[8] = tested on: UACC-62 melanoma
[9] = tested on: LOX IMVI melanoma
[10] = tested on: SK-MEL-28 melanoma

SMILES | growth [1] | growth [2] | growth [3] | growth [4] [%] | growth [5] | growth [6] | growth [7] | growth [8] | growth [9] | growth [10]
O=S(=O)(NCCCNc1nccc(-c2c(-c3ccc(O)cc3)nc3sccn23)n1)c1ccc(F)cc1 | 10% (active) | 7.73% (active) | 17.8% | 35.1 | 11.1% | 19.3% | -85.1% (active) | -1.06% (active) | -29.4% (active) | -6.84% (active)
Clc1nc(-c2cccnc2)nc2sc3c(c12)CCCCCC3 | 98.9% | 100% | 91.3% | 96.2 | 91.3% | 94.7% | 96.8% | 91.3% | 100% | 104%
COc1cc(C2C=C(C)N=C3SC(C)=NN32)cc(OC)c1OC (stereo not given) | 95.8% | 102% | 82.5% | 100 | 100% | 95.3% | 101% | 107% | 96.3% | 119%
c1ccc([P+](CCC[P+](c2ccccc2)(c2ccccc2)c2ccccc2)(c2ccccc2)c2ccccc2)cc1 | 101% | 66.9% | 54% | 64.4 | 40% | 38% | 75.1% | 62.5% | 86.6% | 75.1%
COc1ccc(C2CC(c3cccs3)=NN2c2ccc(S(=O)(=O)NC(=O)Nc3ccc(C)cc3)cc2)cc1 (stereo not given) | 99.3% | 128% | 93.7% | 108 | 94.1% | 86.3% | 61.4% | 38.1% | 99.7% | 47.8%
O=Nc1c(-c2c(O)[nH]c3ccc([N+](=O)[O-])cc23)[nH]c2ccc(O)cc12 | 10.3% | 69.2% | -28.1% (active) | 17.5 | 0.602% (active) | 2.12% (active) | -40.9% (active) | -34.4% (active) | -32.4% (active) | -11% (active)
CCOC(=O)C1=C(CSC(=S)N(C2CCCCC2)C2CCCCC2)N(C)C(=O)NC1c1ccccc1 (stereo not given) | 39.6% | 22% | 71.8% | 49.2 | 39.5% | 21.6% | 14.7% | 46.1% | 33% | 75.8%
O=C(Nc1ccc(Cl)cc1)c1cc(-c2ccc(F)cc2)c2sc(=O)[nH]c2n1 | 13.1% | 16.9% | -5.08% (active) | 19.3 | 9.42% (active) | 10.3% | -86.1% (active) | 26.9% | 8.5% (active) | 25.4%
Cc1nc2sccn2c1-c1csc(Nc2ccccc2Cl)n1 | 34.2% | 15.4% | 56.9% | 65.6 | 42.1% | 53.5% | 11.5% | 46.7% | 45.5% | 65.6%
Nc1nc(Cl)c2c(ncn2Cc2ccc(CCl)cc2)n1 | 84.9% | 91% | 100% | 93.2 | 81.4% | 77.6% | 70.3% | 78.4% | 69.7% | 101%
COc1ccc(-c2nc(-c3nc4ccc(F)cc4[nH]3)cc3c2[nH]c2ccccc23)cc1 | 36.1% | 32.8% | 60.8% | 62.3 | 29.4% | 27.6% | 51.1% | 41.4% | 29.5% | 57.4%
COc1cc2oc(-c3cccc(NC(=O)Nc4ccc5c(c4)OCO5)c3)cc(=O)c2c(OC)c1OC | 42.1% | 48.2% | 21.4% | 83.5 | 62.1% | 45.6% | 45.6% | 62.1% | 38.9% | 74.2%
Oc1ccc(Cl)cc1-c1cc(-c2ccc(Cl)cc2)n[nH]1 | 25% | 103% | 59.1% | 81.2 | 59.3% | 45.6% | 70.9% | 64% | 58.2% | 87.6%
